The values below come from PubChem BioAssay (NCI).

Molecules are shown by their SMILES. Where “and” joins values, the source holds several entries; their conditions need not be identical. Identical values can stand only once. Compounds without any hit were thinned out: in the full panel of roughly 83,000, 20% have a hit.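 The test compound was applied at a single concentration to cells in 96-well plates for 48 hours, and percent growth was recorded.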 Values without a mark were called inactive. Calls of active or inactive are those of the source. How the source made its calls: active means growth percent below 10; inactive means the rest.

The subject of this assay is HL-60(TB) leukemia. As to the kind of experiment: NCI-60 one-dose screen, 48 h (100 = growth as untreated, 0 = no growth, -100 = all killed). Particulars: 10 µM unless noted.
Turning to `IP(CCCSc1n(Cc2ccc3ccccc3c2)c(-c2ccccc2)c(-c2ccccc2)[n+]1Cc1ccc2ccccc2c1)(c1ccccc1)(c1ccccc1)c1ccccc1`, the growth was -29.1% (active).

Take `Cn1cc(-c2nnc(N)nc2-c2c[nH]c3ccc(F)cc23)c2cc(F)ccc21`: the growth was 61.7%. Regarding `O=C1CC2(CCOCC2)Oc2ncccc21`, the growth was 13.3%.

With `COc1ccc(C(=O)c2c(N)c(C#N)cn2-c2ccc(Cl)cc2Cl)cc1`, the growth is 84.7%. As to `C#C[C@]1(O)CC[C@H]2[C@@H]3CC=C4c5sc(C6CC6)nc5CC[C@]4(C)[C@H]3CC[C@@]21C`, the growth is 58.8%.

Regarding `CCCC/C(=C\c1ccc(O)c(O)c1)C(=O)NC(Cc1ccccc1)C(=O)C(=O)NCCc1ccc(OC)cc1` (stereo not given), the growth was 92.5%. Turning to `CCC/C=C/C=C/C(=O)N[C@@H](Cc1cc(F)cc(F)c1)C(=O)N[C@@H]1C(=O)N2CCC[C@H]2C(=O)N2CCCC[C@H]2C(=O)N[C@@H](C)C(=O)N2C[C@H](C)C[C@H]2C(=O)O[C@H]1C`, the growth is 3.76% (active). Take `Cc1cc(S(=O)(=O)N(C)C)cc(NCC(=O)NC(=O)NCC(C)C)c1C`: the growth is 128%. On to `N=c1c2cc(-c3ccccc3)oc2ncn1/N=C/c1ccc(Br)cc1`, for which the growth was 109%. Turning to `CCCCCCCCCC(=O)NC(C)(C)C(=O)N1CCC[C@H]1C(=O)N[C@@H](CC(C)C)C(=O)N[C@@](C)(CC)C(=O)N[C@@H](CCC(N)=O)C(=O)N[C@H](CCC(N)=O)C(=O)NC(C)(C)C(=O)NC(C)(C)C(=O)N[C@@H](CCC(N)=O)C(=O)N[C@H](CC(C)C)C(=O)N[C@H](CO)CC(C)C`, the growth is -76.7% (active) and -39.4% (active). Next, `CCCC[n+]1ccc(SCC(=O)n2ccc3ccccc32)c2ccccc21`: 86.8%.

On to `Nn1c(=O)n(-c2cccc(C(F)(F)F)c2)c(=O)c2cc(-c3ccc(F)cc3F)ccc21`, for which the growth is -45.9% (active).

With `Cc1nn(-c2ccccc2)c2ncnc(N/N=C/c3ccccc3O)c12`, the growth is -7.88% (active).

On to `N#C/C(=C\c1ccc(-c2ccc(Cl)cc2)o1)C(=O)Nc1ncc(Cc2ccc(Br)cc2)s1`, for which the growth is 50%. As for `O=C1[C@@H]2Cc3c([nH]c4ccccc34)[C@H](c3c(Cl)cccc3Cl)N2C(=O)CN1C1CCN(Cc2ccccc2)CC1`, the growth was 29.3%. For `N#Cc1cccc(CN2CCC3=C(C2)C(=O)N(Cc2ccc(Cl)cc2)C2=NCCCN23)c1`, the growth was 11.7%. Next, `COc1cc2oc(-c3cccc(NC(=O)c4cc(NC(=O)[C@H](C)N)ccc4Cl)c3)cc(=O)c2c(OC)c1OC`: 97.2%; `Nc1ncc(-c2ccc3ncnc(N4CCc5cc(F)c(F)cc54)c3c2)cn1`: 37.1%; `COc1ccccc1/C=C/C(=O)c1nnn(-c2ccc(F)cc2)c1C`: 31.9%. Next, `CCO/C=N/C1=C(C#N)C(c2ccc(OC)cc2)c2sc3c(C)cccc3c2O1` (stereo not given): -18.5% (active). Consider `N#Cc1c(NC(=O)c2ccc(F)c(Cl)c2)sc2c1CCC(=O)C2`, for which the growth is -14.5% (active). For `COc1ccc(-c2cc(C(=O)N=Nc3c(O)[nH]c4ccccc34)c3ccccc3n2)cc1OC`, the growth was 106%. As to `CCOc1ccc([C@H]2C(C(=O)c3ccc(Cl)cc3)C3(N[C@@H]2c2ccccc2)C(=O)Nc2ccc(Br)cc23)cc1` (stereo not given in full), the growth was 15.2%. Turning to `CN1CCN(c2ccc(/C=N/n3cnc4oc(-c5ccccc5)cc4c3=N)cc2)CC1`, the growth was 121%. `CN1CCN(c2ccc(Nc3nc(NCCCNS(=O)(=O)c4ccc(Cl)cc4)c4sccc4n3)cc2)CC1`: the growth was -43.7% (active). For `COc1cc(-c2nc(-c3ccccc3)[nH]c2-c2ccnc(NCCCNS(=O)(=O)c3ccc(C(F)(F)F)cc3)n2)ccc1Cl` the value was 13.9% and 37.8%; for `C#Cc1nc(C2=C(C)C(=O)/C(=N/OC(C)=O)C2)cs1`, 20.4%. `NC(N)=Nc1ccc(Oc2cccc(Nc3ccc(Cl)c(C(F)(F)F)c3)c2)cc1`: the growth was 1.32% (active). For the compound `COc1ccc(-c2nc3cc(Cl)c(Cl)cc3n2CC(=O)N=Nc2c(O)[nH]c3ccc(OC)cc23)cc1`, the growth is 86.3%. Regarding `Cc1ccc(-n2cc(/C=C/C(=O)c3ccc(S(C)(=O)=O)cc3)c(-c3ccc(S(C)(=O)=O)cc3)n2)cc1`, the growth is 69.4%.

With `COC(=O)c1cccc(NC2=CC(=O)C(C)=C(C)C2=O)c1`, the growth was 42%. In the case of `O=C(NNc1nc2cc(F)c(F)cc2n2cccc12)c1cnccn1`, the growth is 3.67% (active).

Regarding `COc1cc(/C=N/n2cnc3oc(-c4ccccc4)cc3c2=N)cc(CN2CCN(C)CC2)c1O`, the growth was 110%. Take `CN1C(=O)N(c2ccccc2)C2N=C(N/N=C/c3ccccc3)SC21` (stereo not given): the growth was -6.56% (active). Consider `Cn1c(SCC(=O)c2ccco2)nc2ccccc2c1=O`, for which the growth is 98.3%. Consider `O=C1[C@@H]2Cc3c([nH]c4ccccc34)[C@@H](c3ccc(Cl)cc3)N2C(=O)CN1C1CCN(Cc2ccccc2)CC1`, for which the growth was -9.39% (active). In the case of `Cc1ccc2c(n1)C(=O)C(Cl)=C(Nc1cccc(C(=O)OC(C)(C)C)c1)C2=O`, the growth was 16.7%.

Regarding `Cc1cc(-c2ccc(Cl)cc2)n(Cc2nnc(SCC(=O)Nc3ccc(S(N)(=O)=O)cc3)n2-c2ccc([N+](=O)[O-])cc2)n1`, the growth is 76.8%. In the case of `CCCCCCNC(=O)Oc1ccc(/C(=C(/C)c2ccccc2)c2ccc(OCCN3CCCCCC3)cc2)cc1`, the growth is -39.6% (active). Regarding `CS(=O)(=O)c1ccc2c(c1)c1c(n2S(=O)(=O)c2ccc(Cl)cc2)CCCC1`, the growth is 4.55% (active).
